Rows were chosen to be rich in hits. Some 21% of all compounds tested hit in one or more screens of this group.
ClpP mod: qHTS Assay for Activators of ClpP; ATP-dependent Clp protease proteolytic subunit (Bacillus subtilis (strain 168)), P80244; AID 651965, 2013; Potency, µM (titrated, usually from 57.5 µM), for the others: at the highest dose activity change, negative = active; purified B. subtilis ClpP, FRET peptide cleavage, 20 min; 340,000 tested, 1.9% active; active = well fitted falling curve with a large enough effect; inconclusive = small, poorly fitted or top-dose-only effect; inactive = no such curve, though single readings can be large or run the other way; also: potency is read from the fitted curve at half-maximal effect; the source files actives as falling curves though it sought activators and does not explain the sign; nearly all actives have a fitted effect of over 65% in size
Target sequence (P80244 whole entry, looked up): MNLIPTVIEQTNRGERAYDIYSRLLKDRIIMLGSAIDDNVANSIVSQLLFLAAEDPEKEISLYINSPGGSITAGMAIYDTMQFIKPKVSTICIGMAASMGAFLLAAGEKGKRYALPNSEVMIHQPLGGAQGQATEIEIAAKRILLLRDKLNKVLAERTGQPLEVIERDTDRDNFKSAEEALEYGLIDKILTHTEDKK
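Buffer: 100 mM Tris/HCl pH8, 100 mM KCl, 0.05% low protease BSA, 2.5% glycerol, 0.01% Tween-20. ClpP 10 microg/mL final; 20 min RT; delta FRET normalized to ADEP and DMSO controls.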
TDP1 cell CPT: growth inhibition of DT40 Tdp1-/-;hTDP1 cells with camptothecin (screen for TDP1 inhibitors). 420,000 tested, 12% active. chicken DT40 Tdp1-/-;hTDP1 cells + 20 nM CPT, ATP luminescence, 48 h. Potency, µM (series often up to 46.2 µM), for inactives: top-dose activity change, negative = growth inhibition, usual class: inhibitors; also: potency is read from the fitted curve at half-maximal effect; % is scaled to controls: 0 for no effect and ±100 for the full control effect; nearly all actives have a fitted effect of over 55% in size
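Chicken DT40 Tdp1-/- cells stably complemented with human TDP1 were seeded at 400 cells/well in medium containing 20 nM camptothecin, exposed to pin-transferred compounds, and grown at 37 °C for at least 48 hr. Viability was read as ATP luminescence.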
IL1B secr inh: blocks inflammasome-driven IL-1 beta release; THP-1 LPS/ATP IL-1B secretion, AlphaLISA, 16 h; active compounds read low; activity change, % at 57.5 µM; 360,000 tested, 4.7% active; AID 743279; in the data active = activity change below about -50%; inconclusive = mostly about -30% to -49%; also: % is scaled to controls: 0 for no effect and ±100 for the full control effect
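Secreted IL-1B measured by AlphaLISA bead assay after 16 h compound exposure of THP-1 cells; compounds (final up to 57.5 uM) added 1 h before LPS (250 ng/mL) and ATP (1.25 mM) stimulation; lower signal means less secretion.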
DRD3 agonist: agonists of human D3 dopamine receptor. AID 652048. 410,000 tested, 0.58% active. P35462. max activation, %. D3R DiscoveRx beta-arrestin cells, luminescence, 90 min; in the data active = max activation above about 30%; also: 0% is about no effect
Target sequence (P35462 whole entry, looked up): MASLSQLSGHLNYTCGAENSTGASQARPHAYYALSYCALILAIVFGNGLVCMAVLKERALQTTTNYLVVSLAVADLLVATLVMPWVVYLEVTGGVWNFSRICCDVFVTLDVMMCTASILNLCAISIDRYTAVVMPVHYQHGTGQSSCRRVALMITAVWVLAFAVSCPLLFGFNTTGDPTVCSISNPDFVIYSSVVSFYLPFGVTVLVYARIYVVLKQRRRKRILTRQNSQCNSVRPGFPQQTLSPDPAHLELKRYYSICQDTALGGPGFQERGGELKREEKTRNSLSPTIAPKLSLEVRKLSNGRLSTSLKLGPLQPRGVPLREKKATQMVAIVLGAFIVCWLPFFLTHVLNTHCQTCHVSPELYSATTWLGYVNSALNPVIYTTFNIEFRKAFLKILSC
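Cells at 1500/well, incubated overnight, then treated with pinned compounds (dopamine as control) for 90 min at 37 degrees C. DiscoveRx reagent added for 30 - 60 minutes at room temperature; luminescence read.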
TDP1 cell noCPT: qHTS for Inhibitors of human tyrosyl-DNA phosphodiesterase 1 (TDP1): qHTS in cells in absence of CPT; Potency, µM (top dose mostly 46.2 µM), for the others: at the highest dose activity change, negative = growth inhibition, actives largely listed as inhibitors; 420,000 tested, 15% active; DT40 Tdp1-/- hTDP1 cells, no CPT, ATP luminescence, 48 h; also: potency is read from the fitted curve at half-maximal effect; % is scaled to controls: 0 for no effect and ±100 for the full control effect; nearly all actives have a fitted effect of over 55% in size
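Growth kinetics read by CellTiter-Glo luminescence after ≥48 hr at 37 °C. Cells: DT40 Tdp1-/- stably carrying human TDP1, 400 per well, compound exposure in the absence of CPT (DMSO vehicle).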
DRD3 antagonist: D3 dopamine receptor (human) antagonism. D3R cells, DiscoveRx beta-arrestin luminescence, antagonist mode; active compounds read low. P35462. 360,000 tested, 2.5% active. max response, negative = inhibition, %; in the data active = max response below about -50%; inconclusive = no clear call, values can overlap the other calls; also: % is scaled to controls: 0 for no effect and ±100 for the full control effect
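Cells expressing the human receptor were seeded at 1500 cells/well, incubated overnight at 37 degrees C in 5% CO2, then exposed to library compounds with dopamine controls for 90 minutes at 37 degrees C before luminescent detection.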
Starred values were filed as active, the others as inactive; ? = inconclusive; . = not tested or not shown; [ ] = dose if it differs, or a comment. Unless noted, calls follow the shape of the dose curve; as a rule, active = well fitted inhibition curve with a large enough effect; inconclusive = small, poorly fitted or top-dose-only effect; inactive = flat fitted curve, though single readings scatter.

SMILES	ClpP mod	TDP1 cell CPT	IL1B secr inh	DRD3 agonist	TDP1 cell noCPT	DRD3 antagonist
CCCCNC(=O)C[C@@H]1C[C@@]2(C(=O)OC)CCCCC=C2N(CCc2ccc(OC)c(OC)c2)C1=O	-3%	?	-13	-10	23µM*	-25
Fc1ccc(NC(=S)NC2CCCCC2)c(F)c1F	-2%	21µM*	7	-4	21µM*	-2
COc1ccc(C(NC(=O)CN2C(=O)NC3(CCc4ccccc43)C2=O)c2ccc(OC)cc2)cc1 (stereo not drawn)	-2%	?	-64*	-7	?	-3
O=C(Nc1ccccc1Cl)C1CCN(c2nc3ccccc3[nH]2)CC1	-2%	-10%	.	0	-29%	.
CCC(c1nnnn1-c1ccc2c(c1)OCCO2)N1CCN(CCN2CCOCC2)CC1 (stereo not drawn)	0%	-7%	-1	-10	7%	-16
CCCCC[C@@H](C)N1C[C@@H](COCc2ccccc2)Oc2cc(N3CCC[C@@H]3COC)ccc2S1(=O)=O	?	?	56	4	16µM*	2
CC(C)c1cc(NC(=O)CCl)on1	-2%	13µM*	-79*	0	9.2µM*	-2
N/C(=N\OC(=O)C(c1ccccc1)c1ccccc1)c1ccncc1	.	-4%	-14	-8	29µM*	-28
COc1ccc2c(c1)c1c(c(=O)n(Cc3ccccc3)c(=O)n1Cc1cc(C)ccc1C)n2C	?	7%	.	7	-8%	.
COc1ccc(CCNC(=O)Cn2c(=O)c3sccc3n(CC(=O)Nc3cccc(C(F)(F)F)c3)c2=O)cc1OC	0%	-12%	.	-6	-7%	.
CN1C(=O)CC(C(=O)Nc2ccc(C(=O)O)cc2)SC1=Nc1ccc(Cl)cc1 (stereo not drawn)	-1%	4%	.	8	-2%	.
O=C(NCc1nc2ccccc2[nH]1)c1ccccc1F	.	-2%	1	-18	-4%	-17
O=C(NCCc1ccccc1)C1(c2ccccc2)CCCC1	-1%	-5%	-10	-4	?	-2
Cc1cccc(N2CCN(C(=O)C3CCCN(S(=O)(=O)c4cccc5nsnc45)C3)CC2)c1C (stereo not drawn)	-1%	3%	.	5	18µM*	.
N#Cc1cnc(NOCc2ccc(Cl)cc2)nc1	0%	-21%	-10	-5	-4%	-23
CC(C)CNC(=O)CSc1nc(-c2cccs2)cc(C(F)(F)F)n1	?	?	-1	4	?	2
CNC(=O)COC(=O)c1cc2c(C)nn(-c3ccc(F)cc3)c2s1	35µM*	-2%	-5	11	-30%	-7
O=C(CNc1cccc(C(F)(F)F)c1)Nc1cccc(S(=O)(=O)N2CCCC2)c1	-3%	13µM*	?	0	-71%	-3
CCOC(=O)C1(C)/C(=N/Nc2ccccc2Cl)C(=O)C(=O)N1c1ccccc1 (stereo not drawn)	1%	1%	41	-6	-24%	?
Cc1cccc(Nc2nnc(SC/C(O)=C(\C#N)c3nc4ccccc4[nH]3)s2)c1C	-1%	?	14	33*	?	53
O=C(CSc1nc(-c2cccs2)cc(C(F)(F)F)n1)NCc1ccccc1	35µM*	?	-3	-19	23µM*	-21
O=C(C1CCN(S(=O)(=O)c2cccs2)CC1)N1CCN(c2ccccc2O)CC1	-1%	15µM*	-27	19	?	16
Cc1ccc(SC[C@H](C)CN2CC[C@H](C)CCC2=O)cc1	0%	13µM*	22	7	18µM*	9
COCC(=O)N1CCC[C@@]2(CCN(c3ncccn3)C2)C1	.	2%	.	.	-1%	.
COc1ccc(C2=NOC(C(=O)Nc3cccnc3)C2)cc1OC (stereo not drawn)	.	-1%	32	-3	0%	2
SMILES	ClpP mod	TDP1 cell CPT	IL1B secr inh	DRD3 agonist	TDP1 cell noCPT	DRD3 antagonist
CCOc1ccc(S(=O)(=O)NC2CCCC2)cc1	2%	-25%	31	-3	-9%	-6
COC(=O)c1ccc(Cc2ccc(C(=O)OC)o2)o1	0%	-14%	-4	1	-5%	-22
CCC(C)NC(=O)CCSc1nc(-c2ccc3c(c2)OCO3)cc(C(F)(F)F)n1 (stereo not drawn)	-23%	?	.	-8	?	.
CC1CCN(C(=O)CSc2c(C(C)C)cnc3c2c(=O)n(C)c(=O)n3C)CC1	-4%	26µM*	.	7	16µM*	.
CC(Oc1ccc(Br)cc1)C(=O)N(C)CC(=O)Nc1ccc(N2CCOCC2)cc1 (stereo not drawn)	-1%	-7%	0	7	-12%	8
Cc1sc2nc(CN3CCCCC3)nc(N3CCN(C(=O)c4ccco4)CC3)c2c1C	-1%	?	8	-13	-4%	-2
COc1ccc(NC(=O)C[C@H]2C(=O)N(c3ccc(Br)cc3)C[C@@H]2c2ccc(OC)cc2)cc1	-4%	?	-27	-10	21µM*	-6
C(=C\c1cccc2ccccc12)/c1nnc(-c2cccs2)o1	28µM*	29µM*	0	-5	?	-17
COc1cc(C)c(Br)cc1S(=O)(=O)NCc1ccncc1	.	10µM*	22	3	9.2µM*	8
O=C(Cc1ccc(Cl)cc1)Nc1ccccc1N1CCN(C(=O)c2ccccc2)CC1	0%	?	?	-20	21µM*	3
CCOc1ccc(CC(=O)NCCc2csc(-c3ccc(C)cc3)n2)cc1	-5%	?	.	10	21µM*	.
COc1cccc(N=Cc2ccc(O)cc2O)c1	0%	-6%	3	34*	-8%	9
O=C(NC1CC2CCC(C1)N2Cc1nnnn1Cc1ccco1)NC12CC3CC(CC(C3)C1)C2 (stereo not drawn)	0%	21µM*	31	0	18µM*	-7
COC(=O)c1cnc(Nc2nc(C(N)Cc3ccc(OC)cc3)cs2)nc1C(F)(F)F (stereo not drawn)	-3%	?	.	3	?	22
